From PubChem BioAssay AID686979 (National Center for Advancing Translational Sciences (NCATS), 2013)
Among all 420,000 compounds or so, about 50,000 (12%) were called active. Inconclusive results (about 26%) are left out. The sample as a whole holds a higher share of actives than the screen did. A number with no mark means an inactive call. Calls follow the shape of the dose curve; as a rule, active = well fitted inhibition curve with a large enough effect; inconclusive = small, poorly fitted or top-dose-only effect; inactive = flat fitted curve, though single readings scatter.

Assay: qHTS for Inhibitors of human tyrosyl-DNA phosphodiesterase 1 (TDP1): qHTS in cells in presence of CPT; also: nearly all actives have a fitted effect of over 55% in size
Conditions: chicken DT40 Tdp1-/-;hTDP1 cells + 20 nM CPT, ATP luminescence, 48 h; series mostly up to 46.2 µM; activity change, negative = growth inhibition: at the top concentration
In short: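 Cell growth measured by CellTiter-Glo luminescence after a minimum 48 h, 37 C compound exposure with 20 nM CPT in Tdp1-knockout DT40 cells stably expressing hTDP1, seeded 400/well; qHTS titration format.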
% is scaled to controls: 0 for no effect and ±100 for the full control effect; potency is read from the fitted curve at half-maximal effect.

Compound	activity change, negative = growth inhibition	Potency
Cn1c(-c2ccco2)nc2cc3ccccc3cc21	–	11.6 µM (active)
Nc1nc(COC(=O)CCC(=O)c2ccc(Cl)cc2)nc(Nc2ccccc2)n1	-24.3% (inactive)	–
O=C(CCN1C(=O)C2CCCCC2C1=O)Nc1ccc(OC(F)F)cc1 (stereo not given)	0.993% (inactive)	–
O=C(Nc1ccccc1F)c1ccc(S(=O)(=O)N2CCCCCC2)cc1	–	inactive
Cc1nc(C(F)(F)F)ccc1C(=O)N1CCC1(C)C(=O)NS(=O)(=O)c1ccccc1 (stereo not given)	-7.92% (inactive)	–
CCc1ccc2c(c1)C(c1ccc([N+](=O)[O-])cc1)=NNC(c1ccccc1)=N2	-24.4% (inactive)	–
CC(C)NC(=S)NN=C1CCCCCCCCCCC1	–	13 µM (active)
Cc1ccc(C)c(S(=O)(=O)Nc2cccc(-n3cnnn3)c2)c1	-20.1% (inactive)	–
N=C(N)SCc1cccc2ccccc12	–	18.4 µM (active)
Cc1ccc(OCc2cc(C(=O)N(C)CCn3ccnc3C)no2)cc1C	-13.2% (inactive)	–
Cc1cccc(NS(=O)(=O)c2ccc(-c3cnc(C4CC4)o3)cc2)c1	–	0.731 µM (active)
O=C(COc1ccc(Br)cc1F)NCC1(N2CCCCC2)CCCCC1	-7.8% (inactive)	–
CC(Oc1ccccc1)C(=O)Nc1c2c(nn1-c1ccccc1)CS(=O)C2 (stereo not given)	4.72% (inactive)	–
O=C(CNS(=O)(=O)c1ccc2c(c1)OCCCO2)N1CCN(c2ccc(F)cc2)CC1	–	20.6 µM (active)
CCOC(=O)c1ccc(-c2ccc(/C=C(\C#N)C(=O)Nc3ccc(OCC)cc3)o2)cc1	-5.81% (inactive)	–
OC[C@@H]1CN(Cc2ccc(-c3ccccc3)cc2)C[C@H](n2cnc3c(NC4CCCC4)ncnc32)O1	–	1.03 µM (active)
O=C(C[C@H]1C[C@@H]2c3cc(NC(=O)C4CCC4)ccc3O[C@@H]2[C@H](CO)O1)NC1CCCCC1	28.7% (inactive)	–
C/C=C(\C)C(=O)O[C@H]1CC(C)=C2C(=O)C=C(C)C2[C@@H]2OC(=O)[C@@](C)(OC(=O)C=C(C)C)C21 (stereo not given in full)	-19.3% [at 9.04 µM]	–
COc1ccc(NC(=O)CN2C(=O)NC(C)(c3ccccc3)C2=O)cn1 (stereo not given)	-5.76% (inactive)	–
Cc1ccnc(NC(=O)CCC(=O)N(CC(=O)NCc2ccccc2)Cc2ccco2)c1	37.5% (inactive)	–
CC1CCCN(C(=O)Cn2c(=O)oc3cc(S(=O)(=O)N4CCCCC4C)ccc32)C1 (stereo not given)	-5.01% (inactive)	–
NC(=O)CN1CCCC1c1ccc2c(c1)OCCO2 (stereo not given)	-5.42% (inactive)	–
COc1ccc2c(CC(=O)NNC(=O)c3ccccc3F)coc2c1	-0.595% (inactive)	–
C#CCOCCOCCOCCNc1nc(N2CCN(C(=O)[C@H](CCCCN)n3cc(CCC(=O)O)nn3)CC2)nc(N2CCN(C(=O)[C@H](CCCCN)n3cc(CC(C)O)nn3)CC2)n1 (stereo not given in full)	-5.59% (inactive)	–
Nc1nc(NC(=O)/C=C/c2ccccc2)nn1-c1ccccc1	-4.23% (inactive)	–

Compound	activity change, negative = growth inhibition	Potency
COCCNC(=S)Nc1cc(S(=O)(=O)N2CCOCC2)ccc1N1CCCCC1	–	20.6 µM (active)
COC(=O)C1=C(C)Nc2ncnn2C1c1cccnc1 (stereo not given)	-0.87% (inactive)	–
COC(=O)Cn1cnc2scc(-c3ccc(C)c(C)c3)c2c1=O	7.8% (inactive)	–
CC(C)(c1ccccc1)c1ccc(OCCN)cc1	–	18.4 µM (active)
O=C(O)c1cc2c(cc1NC(=O)c1c(F)cccc1Cl)OCCCO2	5.92% (inactive)	–
COc1ccc(-c2noc(CN(C)S(=O)(=O)c3ccc(C)cc3)n2)cc1	–	16.4 µM (active)
O=c1c2cc([N+](=O)[O-])ccc2nc2n1CCC2	5.4% (inactive)	–
COc1ccc(CCNS(=O)(=O)c2cccc([N+](=O)[O-])c2)cc1	2.66% (inactive)	–
CCOc1ccc(-c2nnc(-c3ccco3)o2)cc1	–	inactive
O=C(CSc1nc2ccccc2s1)Nc1ccc(C(=O)O)cc1	7.64% (inactive)	–
CN1OC[C@@H]2CN[C@H](c3ccc(-c4ccccc4)cc3)C[C@@H]21	-7.22% (inactive)	–
CCOc1ncccc1C(=O)OCC(=O)N1c2ccccc2CC1C (stereo not given)	-21.5% (inactive)	–
Cc1ccc(C(=O)NCCNS(=O)(=O)c2ccccc2)cc1	-14.4% (inactive)	–
O=C(COC(=O)c1ccc(S(=O)(=O)N2CCCCCC2)cc1)Nc1ccccc1C(F)(F)F	4.84% (inactive)	–
COc1cc(Nc2nc3ccc(Cl)cc3n3cnnc23)cc(OC)c1OC	–	20.6 µM (active)
C[C@H](CO)N1C[C@H](C)[C@@H](CN(C)S(=O)(=O)c2ccc(F)cc2)Oc2c(NC(=O)Nc3ccccc3)cccc2C1=O	-28.6% (inactive)	–
CCOC(=O)Cn1c(O)c(N=NC(=O)CNC(=O)Cc2ccccc2)c2ccccc21	-17.9% (inactive)	–
Cc1cc(C(C)(C)C)n2nc(C)c(-c3ccccc3)c2n1	-11.6% (inactive)	–
CCCC/C(C)=N/NC(=O)NC1CCCCC1	-4.55% (inactive)	–
CC1C(=O)Nc2ccccc2N1C(=O)c1c(F)cccc1F (stereo not given)	-18.3% (inactive)	–
CCN(CC(=O)Nc1c(F)cccc1F)C(=O)CN1c2cccc3cccc(c23)S1(=O)=O	-0.627% (inactive)	–
O=C(OCC(=O)N1CCN(C(=O)c2ccco2)CC1)c1ccc(Cl)c(Cl)c1	-19.4% (inactive)	–
Cc1cccc(CNC(=O)c2cnn(-c3nccc(-c4ccccc4F)n3)c2C2CC2)n1	-0.952% [at 9.04 µM]	–
Fc1ccc(/C=N/n2c(COc3ccccc3)n[nH]c2=S)cc1	0.518% (inactive)	–
COc1ccc(C(=O)Nc2ccccc2C(=O)NCc2ccco2)cc1	-23.2% (inactive)	–
